In PubChem BioAssay (NCI):
Compounds without any hit were thinned out: in the full panel of roughly 79,000, 15% have a hit. Calls of active or inactive are those of the source. Rule as the data show it: active = growth inhibition above about 70%; inactive = the rest.

Tests used:
[1] = NCI Yeast Anticancer Drug Screen. Data for the rad52 strain (AID 147);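 also: 0% = growth of vehicle-treated control cultures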; conditions: S. cerevisiae rad52 mutant growth inhibition, stronger effect = higher value
In short: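 DNA repair-defective yeast; compound exposure; growth scored against vehicle controls.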

[2] = NCI Yeast Anticancer Drug Screen. Data for the wt1 strain (AID 149);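 also: 0% = growth of vehicle-treated wt1 cultures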; conditions: S. cerevisiae wt1 strain (SPY 50644) growth inhibition, stronger effect = higher value
In short: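 Vehicle-normalised growth inhibition; strain wt1; compound exposure.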

[3] = NCI Yeast Anticancer Drug Screen. Data for the rad50EPP+ strain (AID 151);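 also: 0% = growth of vehicle-treated control cultures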; conditions: S. cerevisiae rad50 mutant strain, stronger effect = higher value
In short: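 rad50EPP+ yeast treated with test compounds. Readout: growth vs vehicle control.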

[4] = NCI Yeast Anticancer Drug Screen. Data for the rad50 strain (AID 155);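 also: 0% = growth of vehicle-only cultures of the same strain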; conditions: S. cerevisiae rad50 strain growth inhibition, stronger effect = higher value
In short: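 A DNA repair-deficient yeast mutant serves as the test organism; compound-induced growth inhibition is calculated against vehicle-treated cells.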

[5] = NCI Yeast Anticancer Drug Screen. Data for the mec2-1 strain (AID 157); conditions: S. cerevisiae mec2-1 strain, stronger effect = higher value
In short: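 Growth inhibition is read against vehicle-treated controls after compound exposure of the mec2-1 yeast strain, which is defective in DNA damage repair or cell cycle control.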

[6] = NCI Yeast Anticancer Drug Screen. Data for the rad14 strain (AID 159);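 also: 0% = growth of vehicle-treated control cultures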; conditions: S. cerevisiae rad14 strain growth inhibition, stronger effect = higher value
In short: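 Vehicle-treated cultures served as the baseline for growth inhibition of a DNA repair-mutant yeast strain exposed to each compound.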

[7] = NCI Yeast Anticancer Drug Screen. Data for the sgs1 mgt1 strain (AID 161);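 also: 0% = growth of cultures given vehicle only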; conditions: S. cerevisiae sgs1 mgt1 strain, stronger effect = higher value
In short: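 Yeast cells carrying a defined DNA-repair defect were exposed to test compounds. Growth inhibition was measured relative to vehicle-treated controls.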

[8] = NCI Yeast Anticancer Drug Screen. Data for the CLN2oe strain (AID 163);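 also: 0% = growth of vehicle-only control cultures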; conditions: S. cerevisiae CLN2oe strain, stronger effect = higher value
In short: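 Compound-treated yeast; growth vs vehicle ctrl = % inhibition. Genetically altered strain (cell-cycle control).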

[9] = NCI Yeast Anticancer Drug Screen. Data for the cln2 rad14 strain (AID 165);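 also: 0% = growth equal to vehicle treated cultures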; conditions: S. cerevisiae cln2 rad14 strain, stronger effect = higher value
In short: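 Growth inhibition, relative to vehicle-treated controls, is the read-out. The test organism is a yeast strain with defined genetic alterations, cln2 rad14.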

[10] = NCI Yeast Anticancer Drug Screen. Data for the bub3 strain (AID 167); conditions: S. cerevisiae bub3 mutant strain, stronger effect = higher value
In short: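 Inhibition values come from growth of compound-treated mutant yeast normalised to vehicle-treated controls.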

[11] = NCI Yeast Anticancer Drug Screen. Data for the wt2 strain (AID 169);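 also: 0% = growth of vehicle-treated yeast cultures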; conditions: S. cerevisiae wt2 strain growth inhibition, stronger effect = higher value
In short: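 Compound exposure of yeast; growth compared with vehicle controls; inhibition reported.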

[12] = NCI Yeast Anticancer Drug Screen. Data for the mlh1 strain (AID 171);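 also: 0% = growth of vehicle-treated control cultures of the same strain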; conditions: S. cerevisiae mlh1 strain growth inhibition, stronger effect = higher value
In short: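 Compounds are applied to a genetically altered yeast strain, and its growth is compared with that of vehicle-treated cultures to give percent inhibition.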

[13] = NCI Yeast Anticancer Drug Screen. Data for the sgs1 strain (AID 173);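 also: 0% = growth of vehicle-only control cultures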; conditions: S. cerevisiae sgs1 mutant, stronger effect = higher value
In short: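 Compounds applied to genetically altered yeast; growth compared with vehicle-treated cultures to give % inhibition.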

[14] = NCI Yeast Anticancer Drug Screen. Data for the mlh1 rad18 strain (AID 175); conditions: S. cerevisiae mlh1 rad18 strain growth inhibition, stronger effect = higher value
In short: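 Cells of a genetically altered yeast strain, deficient in DNA damage repair, were treated with compound. Their growth was then compared with that of vehicle-treated cultures to give inhibition.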

[15] = NCI Yeast Anticancer Drug Screen. Data for the rad18 strain (AID 177); conditions: S. cerevisiae rad18 mutant growth inhibition, stronger effect = higher value
In short: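 Compounds are applied to a repair-deficient yeast strain, and growth is compared with that of vehicle-treated cultures to give percent inhibition.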

[16] = at 5.0 µM (retest, dose inferred, filed as 0.5)
[17] = at 50.0 µM (retest, dose inferred, filed as 5.0)

Measured: growth inhibition

C/C(=N\NC(=S)NNC(=S)N(C)c1ccccc1)c1ccccn1
inactive: [1]; at 1.2 µM 9% | [1]; at 3.7 µM 40% | [2]; at 1.2 µM -4% | [2]; at 3.7 µM 46% | [3]; at 1.2 µM 11% | [3]; at 3.7 µM 5% | [4]; at 1.2 µM -9% | [4]; at 3.7 µM 37% | [4]; [16] -19% | [5]; at 1.2 µM 18% | [5]; at 3.7 µM 25% | [5]; [16] 10% | [6]; at 1.2 µM -6% | [7]; [16] 0% | [8]; at 1.2 µM 17% | [8]; at 3.7 µM 13% | [9]; [16] 29% | [10]; at 1.2 µM -17% | [10]; at 3.7 µM 21% | [11]; at 1.2 µM 9% | [11]; at 3.7 µM 22% | [12]; at 1.2 µM 21% | [12]; at 3.7 µM 41% | [13]; at 1.2 µM 13% | [13]; at 3.7 µM 64% | [14]; [16] 27% | [15]; at 1.2 µM 16% | [15]; at 3.7 µM 31%
active: [1]; at 11.0 µM 97% | [1]; at 33.0 µM 98% | [1]; at 100.0 µM 83% | [2]; at 11.0 µM 97% | [2]; at 33.0 µM 98% | [2]; at 100.0 µM 86% | [3]; at 11.0 µM 92% | [3]; at 33.0 µM 98% | [3]; at 100.0 µM 81% | [4]; at 11.0 µM 97% | [4]; at 33.0 µM 97% | [4]; [17] 98% | [4]; at 50.0 µM 87% | [4]; at 100.0 µM 83% | [5]; at 11.0 µM 98% | [5]; at 33.0 µM 99% | [5]; [17] 99% | [5]; at 50.0 µM 90.5% | [5]; at 100.0 µM 82% | [6]; at 3.7 µM 71% | [6]; at 11.0 µM 97% | [6]; at 33.0 µM 98% | [6]; at 100.0 µM 79% | [7]; [17] 98% | [7]; at 50.0 µM 88.5% | [8]; at 11.0 µM 97% | [8]; at 33.0 µM 98% | [8]; at 100.0 µM 79% | [9]; [17] 99% | [9]; at 50.0 µM 86.3% | [10]; [16] 82% | [10]; at 11.0 µM 97% | [10]; at 33.0 µM 97% | [10]; [17] 98% | [10]; at 50.0 µM 87.2% | [10]; at 100.0 µM 83% | [11]; at 11.0 µM 97% | [11]; at 33.0 µM 99% | [11]; at 100.0 µM 90% | [12]; at 11.0 µM 97% | [12]; at 33.0 µM 98% | [12]; at 100.0 µM 83% | [13]; at 11.0 µM 98% | [13]; at 33.0 µM 98% | [13]; at 100.0 µM 88% | [14]; [17] 99% | [14]; at 50.0 µM 84.5% | [15]; at 11.0 µM 98% | [15]; at 33.0 µM 98% | [15]; at 100.0 µM 83%

OCCNCCOc1ccc(/C(=C(/Cl)c2ccccc2)c2ccccc2)cc1
active: [1]; at 33.0 µM 98% | [1]; at 100.0 µM 97% | [2]; at 33.0 µM 98% | [2]; at 100.0 µM 97% | [3]; at 33.0 µM 70% | [3]; at 100.0 µM 98% | [4]; at 33.0 µM 98% | [4]; [17] 98% | [4]; at 50.0 µM 87.1% | [4]; at 100.0 µM 97% | [5]; at 33.0 µM 98% | [5]; [17] 99% | [5]; at 50.0 µM 94.3% | [5]; at 100.0 µM 97% | [6]; at 11.0 µM 76% | [6]; at 33.0 µM 98% | [6]; at 100.0 µM 97% | [7]; [17] 98% | [7]; at 50.0 µM 93.8% | [8]; at 33.0 µM 99% | [8]; at 100.0 µM 98% | [9]; [17] 98% | [9]; at 50.0 µM 93.2% | [10]; at 33.0 µM 99% | [10]; [17] 99% | [10]; at 50.0 µM 92.7% | [10]; at 100.0 µM 97% | [11]; at 33.0 µM 98% | [11]; at 100.0 µM 97%
inactive: [1]; at 1.2 µM -38% | [1]; at 3.7 µM -36% | [1]; at 11.0 µM -20% | [2]; at 1.2 µM -25% | [2]; at 3.7 µM -26% | [2]; at 11.0 µM -3% | [3]; at 1.2 µM -34% | [3]; at 3.7 µM -28% | [3]; at 11.0 µM -56% | [4]; at 1.2 µM 12% | [4]; at 3.7 µM 1% | [4]; [16] 40% | [4]; at 11.0 µM 29% | [5]; at 1.2 µM -28% | [5]; at 3.7 µM -32% | [5]; [16] 3% | [5]; at 11.0 µM -2% | [6]; at 1.2 µM -9% | [6]; at 3.7 µM -8% | [7]; [16] 36% | [8]; at 1.2 µM -13% | [8]; at 3.7 µM 0% | [8]; at 11.0 µM 25% | [9]; [16] 59% | [10]; at 1.2 µM -8% | [10]; at 3.7 µM -5% | [10]; [16] 32% | [10]; at 11.0 µM 13% | [11]; at 1.2 µM -47% | [11]; at 3.7 µM -48% | [11]; at 11.0 µM -6%
